Experimental findings from PubChem BioAssay (NCI) are described below.

This is part of a sample that, as a whole, favours compounds with a hit. Of some 79,000 tested, about 15% had one in any assay. A number with no mark means an inactive call. Calls of active or inactive are those of the source. No stated cut-off is given here; in the data, active means growth inhibition above about 70%; inactive means the rest.

A short description of this assay: NCI Yeast Anticancer Drug Screen. Data for the bub3 strain (AID 167). The note with it: S. cerevisiae bub3 mutant strain, at 50.0 µM, active compounds read high. Summed up:
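Yeast carrying a defined mutation is treated with each compound, and growth is compared with that of vehicle-exposed cells to give inhibition.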
Take `CC(CC(C#CCN(C)C)N(C)C)CC(C)(C)C` (centres undefined): the growth inhibition is 41.1%. For the compound `CCCCCCCCCCNC(=O)C[n+]1cccc(C(=O)NCc2ccccc2)c1`, the growth inhibition was 99.4% (active). With `Cc1ccc(N2C(N)=C(C#N)C(C#N)(C#N)C2c2ccccc2)cc1` (centres undefined), the growth inhibition was 64.7%.

In the case of `O=[N+]([O-])c1cccc(Cl)c1C(Nc1nncs1)Nc1nncs1`, the growth inhibition was 33.8%. On to `CCCC(C(=O)OCCNC1CCCCC1)c1ccccc1` (centres undefined), for which the growth inhibition is 28.5%. Turning to `BrCc1ccc([Si](c2ccccc2)(c2ccccc2)c2ccc(CBr)cc2)cc1`, the growth inhibition is 10.5%. For `CCCCC(O)(c1ccccc1)C(O)(c1ccccc1)c1c(F)c(F)c(F)c(F)c1F` (centres undefined) the value was 98.6% (active). The figure for `C/C=C\C=N\NC(N)=S` is -2.1%; for `NCCc1ccc2oc3cc(=O)c4ccccc4c-3nc2c1` it is 56.2%. The figure for `CC(C)=CCc1ccc(O)cc1` is 53.9%; for `CCCCCCCCCCCCCC/[N+]([O-])=C/c1ccc([N+](=O)[O-])o1` it is 78% (active); for `Fc1ccc(CSC(=S)Nc2ccc(Br)cc2)cc1` it is 71.1% (active). Consider `C/C(=N\NC(=S)N1CCN(C2CCCCC2)CC1)c1ccccn1`, for which the growth inhibition is 96.6% (active).

As for `Cc1ccccc1N=Nc1sc(N)nc1-c1ccccc1`, the growth inhibition was 30.6%.

Regarding `CN(c1ccc(C(N)=O)cc1)c1c(O)c2ccccc2[nH]c1=O`, the growth inhibition is 23.5%. For `Fc1ccc(CSC(=S)Nc2cccc(C(F)(F)F)c2)cc1` the value was 99.7% (active); for `COc1ccccc1C(C)c1ccc2ccccc2c1C(=O)O` (centres undefined), 93.4% (active); for `CNC(=O)OCc1c(-c2ccccc2)c(-c2ccccc2)n(-c2ccc(OC)cc2)c1COC(=O)NC`, 80% (active).

`Cc1cc(SCC(=O)c2ccc(Cl)cc2)cc(C)[o+]1`: the growth inhibition is 96.3% (active). The figure for `Cn1cnc([N+](=O)[O-])c1Sc1nc2ccccc2s1` is 91.4% (active); for `CCOC(=S)SSC(=S)NCCNC(=S)SSC(=S)OCC` it is 2.55%. The figure for `Cc1nc(C)c(C(=O)NNC(=O)C[N+](C)(C)C)cc1C(=O)NNC(=O)C[N+](C)(C)C` is -15.2%; for `CC/C(=C(\CC)c1ccc(O)c(CN(CC)CC)c1)c1ccc(OC)cc1` it is 99.4% (active); for `CC(C)N(C(=O)CC1(O)CCCCC1)C(C)C` it is -9.25%. `CCCCN(CCCC)CC(O)c1cc(-c2ccc(Cl)cc2)nc2cc(C)ccc12` (centres undefined): the growth inhibition was 98.9% (active). The figure for `C/C(=C\c1ccccc1Cl)c1ccccn1` is 96.8% (active); for `O=C(OC1C2CCC2C2CC21)c1cc([N+](=O)[O-])cc([N+](=O)[O-])c1` (centres undefined) it is 62.2%. The figure for `O=c1[nH]c2c([N+](=O)[O-])cc(Cl)cc2nc1/C=C(\O)c1ccc(F)cc1` is 43.5%; for `CC(=O)N[C@H]1CC[C@H]2[C@@H]3CCC4=CC(=O)CC[C@]4(C)[C@H]3CC[C@]12C` it is 98% (active). The figure for `CC12OC(=O)C(C(N)=O)=C1C=C(c1ccccc1)CC2c1ccccc1` (centres undefined) is 87.5% (active); for `Cn1c2nc(-[n+]3ccccc3)nc-2c([O-])n(C)c1=O` it is -6.95%.

Consider `COc1cc(NCCCCCCCC2CCCCN2)c2ncccc2c1` (centres undefined), for which the growth inhibition is 98.5% (active). `Nc1ncnc(N2CCOCC2)c1N`: the growth inhibition was -10.7%.

As for `CCCCCCCCCCCCNCC(=O)O`, the growth inhibition was 92.2% (active). The figure for `O=C(O)C1C2CC3CC(C2)CC1C3` (centres undefined) is 75.5% (active). The figure for `CC(=O)OC1CCC2(C)C(=CCC3C2CCC2(C)C3CC(C(N)=O)C2C(C)=O)C1` (centres undefined) is 7.4%; for `CC1(C)CC(=N/O)/C(=N/O)C(=N\NC(N)=S)/C1` it is 64.9%. With `CCCCCCCCCCCCCCCCCC1=NCCN1`, the growth inhibition is 99.3% (active). For `O=c1c2ccccc2c2ccccc2c(=O)n1-c1cc2c3ccccc3ccc2c2ccccc12` the value was -66.5%.
